Common to all, as to parameters: scale not given: direction of the effect not stated beside the values
The target in experiment [1] is Protein translocase subunit SecA (Escherichia coli (strain K12)) (UniProt P10408). The experiment can be described thus: Assay to Identify E. coli SecA ATPase Inhibitors. The class given is functional. To be noted: 30 µM.
In experiment [2] the target is T1, Ubiquitin-activating enzyme e1, putative (Leishmania donovani (strain BPK282A1)) (UniProt E9BSI1).
T1 sequence (whole entry): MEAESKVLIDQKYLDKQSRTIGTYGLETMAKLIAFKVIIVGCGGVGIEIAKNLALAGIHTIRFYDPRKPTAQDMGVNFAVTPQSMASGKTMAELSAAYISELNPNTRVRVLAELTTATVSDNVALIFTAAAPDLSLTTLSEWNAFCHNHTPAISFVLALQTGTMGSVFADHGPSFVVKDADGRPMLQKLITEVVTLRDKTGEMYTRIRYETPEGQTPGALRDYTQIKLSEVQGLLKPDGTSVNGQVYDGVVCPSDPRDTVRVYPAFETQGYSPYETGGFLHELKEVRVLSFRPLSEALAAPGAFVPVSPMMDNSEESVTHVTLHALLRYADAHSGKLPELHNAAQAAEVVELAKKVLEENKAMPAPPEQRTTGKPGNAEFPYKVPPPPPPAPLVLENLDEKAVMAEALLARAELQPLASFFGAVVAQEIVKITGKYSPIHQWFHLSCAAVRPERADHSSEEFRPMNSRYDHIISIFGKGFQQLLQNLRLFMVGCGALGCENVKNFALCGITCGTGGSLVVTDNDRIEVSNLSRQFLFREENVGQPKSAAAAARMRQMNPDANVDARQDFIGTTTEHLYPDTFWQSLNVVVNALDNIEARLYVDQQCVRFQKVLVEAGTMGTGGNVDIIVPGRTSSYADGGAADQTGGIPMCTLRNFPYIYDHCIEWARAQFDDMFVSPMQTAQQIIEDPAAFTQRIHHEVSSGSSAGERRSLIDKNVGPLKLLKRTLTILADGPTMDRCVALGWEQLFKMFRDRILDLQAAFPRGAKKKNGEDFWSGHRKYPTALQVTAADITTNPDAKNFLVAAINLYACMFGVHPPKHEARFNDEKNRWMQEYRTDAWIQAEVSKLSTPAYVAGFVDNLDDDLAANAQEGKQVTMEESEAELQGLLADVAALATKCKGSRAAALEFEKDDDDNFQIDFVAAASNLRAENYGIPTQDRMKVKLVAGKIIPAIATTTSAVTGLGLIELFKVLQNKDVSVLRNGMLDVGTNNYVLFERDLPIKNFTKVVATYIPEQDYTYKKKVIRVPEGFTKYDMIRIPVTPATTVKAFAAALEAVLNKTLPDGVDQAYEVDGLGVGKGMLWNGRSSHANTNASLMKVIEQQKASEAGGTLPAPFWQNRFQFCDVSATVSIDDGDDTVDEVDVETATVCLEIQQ
The experiment can be described thus: Leishmania donovani Ubiquitin Activating Enzyme (LdE1). The class given is functional. The conditions noted are these: 30 µM.

The target of experiment [3] is AMP-activated protein kinase, AMPK (Homo sapiens) (UniProt P54646+O43741+P54619+Q9UGJ0+Q9Y478+Q13131+Q9UGI9). Briefly: AMP-dependent Kinase enzyme assay. An in vitro enzyme assay that detects ADP turnover that is directly proportional to AMPK activity. This uses naive AMPK that is activated during the assay with MK-8722. To be noted: 30 µM. The class given is functional.

The target of experiment [4] is Sialic acid-binding Ig-like lectin 9 (Homo sapiens) (UniProt Q9Y336). Briefly: Hs-Siglec9 ALPHAscreen SOP 20170721. The conditions noted are these: 10 µM. In general terms: Bead proximity is the source of the signal in Alpha formats.
Sequence of Sialic acid-binding Ig-like lectin 9 (Homo sapiens) (Q9Y336 whole entry): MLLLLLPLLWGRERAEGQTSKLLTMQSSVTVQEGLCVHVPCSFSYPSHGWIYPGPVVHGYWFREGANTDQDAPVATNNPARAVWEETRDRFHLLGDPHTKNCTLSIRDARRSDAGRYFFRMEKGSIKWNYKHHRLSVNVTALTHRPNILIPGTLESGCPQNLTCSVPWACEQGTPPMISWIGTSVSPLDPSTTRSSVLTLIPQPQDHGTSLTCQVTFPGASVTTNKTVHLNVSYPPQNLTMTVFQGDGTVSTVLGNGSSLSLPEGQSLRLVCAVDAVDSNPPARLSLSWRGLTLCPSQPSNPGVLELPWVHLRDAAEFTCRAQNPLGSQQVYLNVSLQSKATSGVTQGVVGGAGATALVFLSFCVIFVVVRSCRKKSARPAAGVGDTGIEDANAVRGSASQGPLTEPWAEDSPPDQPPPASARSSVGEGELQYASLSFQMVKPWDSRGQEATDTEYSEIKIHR
The subject of a further experiment is Trypanosoma cruzi. Briefly: Trypanosoma cruzi phosphomannomutase and mannose-1-phosphate guanylyltransferase assay. The class given is functional. The conditions noted are these: 10 µM.
Experiment [5] concerns the target T2, Arginase-2, mitochondrial (Homo sapiens) (UniProt P78540).
T2 sequence (whole entry): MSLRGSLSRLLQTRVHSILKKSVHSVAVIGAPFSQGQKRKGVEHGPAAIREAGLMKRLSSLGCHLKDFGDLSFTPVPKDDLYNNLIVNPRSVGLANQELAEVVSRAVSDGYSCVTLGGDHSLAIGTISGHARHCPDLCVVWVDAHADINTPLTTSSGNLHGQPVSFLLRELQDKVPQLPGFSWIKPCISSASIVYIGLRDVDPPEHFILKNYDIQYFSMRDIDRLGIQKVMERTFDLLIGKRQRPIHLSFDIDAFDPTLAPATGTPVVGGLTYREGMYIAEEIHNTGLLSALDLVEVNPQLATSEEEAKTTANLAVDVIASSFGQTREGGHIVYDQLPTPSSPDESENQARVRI
The experiment can be described thus: in vitro enzyme assay to detect the production of urea directly proportional to the activity of Arginase II. Also: in the data most compounds retested in dose-response had high values. The class given is functional. To be noted: 33.3 µM.

Experiment [6] has as its target T3, Proteasome subunit beta (Trypanosoma cruzi) (UniProt O96673).
T3 sequence (whole entry): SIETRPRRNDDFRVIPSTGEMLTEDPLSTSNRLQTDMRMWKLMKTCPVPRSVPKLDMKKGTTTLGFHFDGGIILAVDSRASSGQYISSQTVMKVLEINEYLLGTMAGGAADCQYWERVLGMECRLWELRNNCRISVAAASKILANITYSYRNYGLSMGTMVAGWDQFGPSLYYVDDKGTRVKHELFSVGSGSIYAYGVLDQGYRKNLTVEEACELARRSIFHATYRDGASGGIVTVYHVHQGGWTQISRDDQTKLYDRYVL
Briefly: Trypanosoma cruzi proteasome chymotrypsin-like activity (TcProtChymo) assay. Also: in the data most compounds retested in dose-response had high values. The class given is functional. To be noted: 9.37 µM.

The species named for another experiment is Homo sapiens. Briefly: To identify inhibition of the IFN signalling (Jak-Stat) pathway via expression of an eGFP reporter gene under the control of an IFN-stimulated response element (ISRE) containing MxA promoter. The class given is functional. To be noted: 30 µM. Background: In a reporter assay the amount or activity of a reporter protein is the signal.

The target of experiment [7] is T4, Tyrosyl-tRNA synthetase, putative (Trypanosoma cruzi (strain CL Brener)) (UniProt Q4DSP6).
T4 sequence (whole entry): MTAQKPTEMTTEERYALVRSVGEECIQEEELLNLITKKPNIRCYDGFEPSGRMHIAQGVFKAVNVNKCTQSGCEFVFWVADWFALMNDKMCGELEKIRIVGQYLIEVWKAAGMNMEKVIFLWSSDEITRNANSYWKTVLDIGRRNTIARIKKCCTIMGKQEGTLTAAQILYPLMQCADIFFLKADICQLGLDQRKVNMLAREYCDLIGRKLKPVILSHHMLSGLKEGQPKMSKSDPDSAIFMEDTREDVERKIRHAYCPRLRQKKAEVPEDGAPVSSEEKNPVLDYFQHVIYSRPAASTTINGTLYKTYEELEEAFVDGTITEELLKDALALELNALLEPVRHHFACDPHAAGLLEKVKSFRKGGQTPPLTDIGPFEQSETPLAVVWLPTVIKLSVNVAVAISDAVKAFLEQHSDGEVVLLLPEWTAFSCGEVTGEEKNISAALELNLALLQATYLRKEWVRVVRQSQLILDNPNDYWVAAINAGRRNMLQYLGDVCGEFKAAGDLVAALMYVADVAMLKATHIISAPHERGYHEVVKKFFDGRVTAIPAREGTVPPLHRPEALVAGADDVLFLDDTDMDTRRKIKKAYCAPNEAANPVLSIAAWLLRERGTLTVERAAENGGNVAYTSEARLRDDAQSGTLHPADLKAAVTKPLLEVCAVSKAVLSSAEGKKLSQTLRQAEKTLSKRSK
The experiment can be described thus: Trypanosoma cruzi tyrosyl tRNA synthetase (TcYRS) _High Tyrosine SOP. Also: in the data most compounds retested in dose-response had high values. Format: functional. The conditions noted are these: 30 µM.

Experiment [8] concerns the target T4, Tyrosyl-tRNA synthetase, putative (Trypanosoma cruzi (strain CL Brener)). The experiment can be described thus: Trypanosoma cruzi tyrosyl tRNA synthetase (TcYRS) SOP. Format: functional. The conditions noted are these: 30 µM.
Experiment [9] deals with Chromo domain-containing protein 1 (Saccharomyces cerevisiae (strain ATCC 204508 / S288c) (Baker's yeast)) (UniProt P32657). The experiment can be described thus: ScCHD-1 Enzyme Inhibition Assay. Also: in the data most compounds retested in dose-response had high values. To be noted: 30 µM. The class given is functional.
Sequence of Chromo domain-containing protein 1 (Saccharomyces cerevisiae (strain ATCC 204508 / S288c) (Baker's yeast)) (P32657 whole entry, the tested form may be a part): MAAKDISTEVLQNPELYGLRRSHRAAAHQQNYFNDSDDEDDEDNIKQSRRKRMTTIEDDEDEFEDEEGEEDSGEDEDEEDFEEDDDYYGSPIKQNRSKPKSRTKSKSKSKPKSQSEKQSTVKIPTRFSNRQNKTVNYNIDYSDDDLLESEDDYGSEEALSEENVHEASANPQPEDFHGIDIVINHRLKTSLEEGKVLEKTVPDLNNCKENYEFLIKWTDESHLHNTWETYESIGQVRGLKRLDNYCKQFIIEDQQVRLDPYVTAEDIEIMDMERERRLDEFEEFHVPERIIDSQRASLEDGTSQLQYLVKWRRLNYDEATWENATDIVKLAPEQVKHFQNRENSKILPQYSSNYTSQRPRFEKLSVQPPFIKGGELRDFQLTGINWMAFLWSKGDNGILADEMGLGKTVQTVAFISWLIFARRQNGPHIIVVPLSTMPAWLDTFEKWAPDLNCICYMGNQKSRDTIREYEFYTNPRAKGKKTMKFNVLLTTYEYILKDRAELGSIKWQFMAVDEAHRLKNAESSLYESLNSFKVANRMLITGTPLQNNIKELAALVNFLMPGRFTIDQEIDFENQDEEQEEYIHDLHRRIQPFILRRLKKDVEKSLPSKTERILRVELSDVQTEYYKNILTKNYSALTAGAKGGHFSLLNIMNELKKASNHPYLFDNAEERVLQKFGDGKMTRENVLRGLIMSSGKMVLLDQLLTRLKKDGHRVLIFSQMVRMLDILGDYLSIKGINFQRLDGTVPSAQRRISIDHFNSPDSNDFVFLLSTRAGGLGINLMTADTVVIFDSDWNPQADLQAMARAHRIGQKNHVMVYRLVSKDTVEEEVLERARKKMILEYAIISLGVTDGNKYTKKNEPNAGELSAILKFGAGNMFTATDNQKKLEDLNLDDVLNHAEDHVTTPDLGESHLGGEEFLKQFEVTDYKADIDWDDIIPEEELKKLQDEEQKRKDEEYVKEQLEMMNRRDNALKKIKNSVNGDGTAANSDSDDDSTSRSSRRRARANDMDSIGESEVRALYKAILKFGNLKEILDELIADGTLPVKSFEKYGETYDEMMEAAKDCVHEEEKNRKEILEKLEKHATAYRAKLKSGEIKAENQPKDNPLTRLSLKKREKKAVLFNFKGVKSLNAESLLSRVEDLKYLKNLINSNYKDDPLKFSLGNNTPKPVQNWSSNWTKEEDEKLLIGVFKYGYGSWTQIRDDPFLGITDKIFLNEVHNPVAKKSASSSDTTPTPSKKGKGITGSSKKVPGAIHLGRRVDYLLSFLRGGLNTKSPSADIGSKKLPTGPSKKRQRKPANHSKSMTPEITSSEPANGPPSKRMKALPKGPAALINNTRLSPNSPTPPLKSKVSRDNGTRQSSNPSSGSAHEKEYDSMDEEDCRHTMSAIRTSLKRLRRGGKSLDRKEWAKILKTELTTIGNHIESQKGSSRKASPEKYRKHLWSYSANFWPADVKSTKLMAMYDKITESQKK

For some assays here: Entries with a potency or affinity are not part of this list.

Sequence of Protein translocase subunit SecA (Escherichia coli (strain K12)) (P10408 whole entry): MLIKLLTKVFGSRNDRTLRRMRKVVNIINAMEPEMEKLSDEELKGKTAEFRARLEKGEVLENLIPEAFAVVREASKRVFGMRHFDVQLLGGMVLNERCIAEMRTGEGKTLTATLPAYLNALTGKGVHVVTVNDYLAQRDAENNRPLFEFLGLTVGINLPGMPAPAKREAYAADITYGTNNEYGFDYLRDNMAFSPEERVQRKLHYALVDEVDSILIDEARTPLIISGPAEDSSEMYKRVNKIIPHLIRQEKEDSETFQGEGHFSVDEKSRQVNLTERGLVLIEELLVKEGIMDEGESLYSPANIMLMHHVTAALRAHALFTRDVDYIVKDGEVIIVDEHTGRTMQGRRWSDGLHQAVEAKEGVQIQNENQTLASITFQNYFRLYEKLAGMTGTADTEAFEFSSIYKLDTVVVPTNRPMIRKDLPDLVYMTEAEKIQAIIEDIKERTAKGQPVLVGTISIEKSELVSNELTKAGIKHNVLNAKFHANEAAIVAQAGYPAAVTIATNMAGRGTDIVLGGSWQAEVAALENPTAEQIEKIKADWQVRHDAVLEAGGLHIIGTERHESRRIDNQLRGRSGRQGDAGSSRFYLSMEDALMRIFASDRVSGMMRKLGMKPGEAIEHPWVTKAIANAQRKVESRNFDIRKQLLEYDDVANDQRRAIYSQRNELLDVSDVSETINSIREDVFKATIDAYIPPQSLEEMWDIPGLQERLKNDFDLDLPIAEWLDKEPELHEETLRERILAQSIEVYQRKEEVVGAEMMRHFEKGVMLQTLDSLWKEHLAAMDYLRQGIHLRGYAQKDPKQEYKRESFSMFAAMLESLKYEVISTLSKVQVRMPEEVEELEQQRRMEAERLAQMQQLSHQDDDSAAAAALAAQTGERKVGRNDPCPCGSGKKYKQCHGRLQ

`CN(C)C(=O)N1C[C@@H]2COC[C@]2(CNS(C)(=O)=O)C1`: the Percent Effect is -1.78% in [1]; -2.7% in [2]; 5.5% in experiment [3]; 5.41% in [4]; -1.27% in the experiment with Trypanosoma cruzi; 2.87% in experiment [5]. The Percent Effect is 16.8% in experiment [6]; -0.0949% in the experiment filed under Homo sapiens; 0% in experiment [7]; -5.13% in experiment [8]; 3.04% in experiment [9].
For `Cc1nc(CCNC(=O)C2CC(=O)N(C(C)(C)C)C2)sc1C` (stereo not given), the Percent Effect is -4.83% in experiment [1]; 0% in experiment [2]; -1.25% in experiment [3]; 5.84% in experiment [4]; -1.19% with Trypanosoma cruzi; -3.59% in experiment [5]. Further, the Percent Effect in experiment [6] was 8.82%; in the experiment listed under Homo sapiens it was -0.947%; in [7], 5.21%; in experiment [8], 11.1%; in experiment [9], -3.8%.
As for `O=C(NCCCn1cccn1)C1(c2ccc(F)cc2)CC1`, the Percent Effect worked out at 0.73% in [1]; 16.4% in experiment [2]; 0.361% in experiment [3]; 3.37% in experiment [4]; 3.72% in the experiment with Trypanosoma cruzi; 10.4% in [5]. Also, the Percent Effect in experiment [6] is 8.87%; in the experiment listed under Homo sapiens it was -5.73%; in experiment [7] it was 6.45%; in [8], 12.5%; in [9] it was -4.26%.
Consider `O=C1COC2(CCN(Cc3ccccn3)CC2)CN1CC1CC1`, for which the Percent Effect in experiment [1] is 0.889%; in experiment [2], 2.6%; in experiment [3] it was 17.2%; in experiment [4], 2.67%; with Trypanosoma cruzi, -4.83%; in [5] it was -1.94%. Also, the Percent Effect is -3.13% in experiment [6]; 9.22% in the experiment filed under Homo sapiens; 1.06% in [7]; 3.85% in experiment [8]; -1.35% in experiment [9].
Consider `Cc1ncoc1C(=O)N1C[C@H]2CCC[C@@]2(COCC2CCOCC2)C1`, for which the Percent Effect in [1] was -3.5%; in experiment [2] it was 0%; in [3], 4.71%; in experiment [4], -0.295%; in the experiment with Trypanosoma cruzi, 1.66%; in [5], 1.59%. The Percent Effect in [6] is 22.3%; in the experiment listed under Homo sapiens, -6.69%; in [7] it was 2.16%; in [8] it was 7.69%; in [9] it was 5.48%.
For `O=C(CCc1cscn1)N1CCCC(c2ccn[nH]2)C1` (stereo not given), the Percent Effect in experiment [1] was -3.73%; in experiment [2], -5.2%; in experiment [3], 4.11%; in experiment [4], 6.88%; in the experiment on Trypanosoma cruzi, -2.62%; in [5], 1.07%. The Percent Effect in experiment [6] was 5.91%; in the experiment filed under Homo sapiens, 15.7%; in experiment [7], 2.91%; in experiment [8], 0%; in experiment [9], -3.79%.
As to `CN(Cc1ccc(F)cc1)C(=O)CN1CCOC(Cn2cncn2)C1` (stereo not given), the Percent Effect in [1] is 0.893%; in experiment [2], 17.7%; in [3], -2.68%; in experiment [4] it was -5.85%; with Trypanosoma cruzi, -7.65%; in [5], -1.52%. Moreover, the Percent Effect in [6] is 17.6%; in the experiment filed under Homo sapiens it was 36%; in [7] it was 1.48%; in experiment [8], 3.8%; in [9], -4.1%.
For the compound `O=C(CCNS(=O)(=O)c1ccc2c(c1)CCCC2)NCc1ccoc1`, the Percent Effect was -5% in [1]; 5.33% in experiment [2]; 8.4% in experiment [3]; 5.02% in experiment [4]; -2.43% in the experiment on Trypanosoma cruzi; -2.08% in [5]. The Percent Effect in experiment [6] is 8.37%; in the experiment listed under Homo sapiens, 14.2%; in experiment [7], 4.92%; in [8], 11.1%; in experiment [9], -6.46%.
With `O=C(c1ccc(F)c(F)c1)N1CCCSCC1CN1CCCC1` (stereo not given), the Percent Effect is -3.82% in experiment [1]; 0% in experiment [2]; 4.53% in [3]; -1.26% in [4]; 2.86% in the experiment on Trypanosoma cruzi; -0.645% in experiment [5]. The Percent Effect is 8.7% in [6]; -1.06% in the experiment filed under Homo sapiens; 7.41% in [7]; 16.7% in experiment [8]; -8.34% in experiment [9].
As for `CCS(=O)(=O)N1CCO[C@H]2[C@H](OCC3CCCC3)CC[C@@H]21`, the Percent Effect in experiment [1] was -3.86%; in experiment [2], 5.33%; in experiment [3], 0.773%; in experiment [4], 0.841%; in the experiment with Trypanosoma cruzi it was 5.21%; in experiment [5], -50.7%. For the same compound, the Percent Effect in [6] is 7.01%; in the experiment listed under Homo sapiens it was 2.31%; in [7], 1.04%; in [8] it was 15%; in experiment [9], -5.43%.

The record behind these values is ChEMBL document CHEMBL3988442, “University of Dundee, Small-Polar-MMV Screening Library” (2021).
